# Shn3 3UTR inh: reduction of Shn3 3'UTR firefly luciferase signal, primary screen, Schnurri-3 inhibitor project, cell-based, Clone20 osteoblasts, set 2; hit rate 0.52% among 360,000; Clone20 osteoblast Shn3 3'UTR firefly luciferase, 24 h; inhibition, % at 12.5 µM; AID 588674, 2011;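 active = mean inhibition of at least 75% with every replicate also reaching 75%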;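 also: 0% = median of neutral control wells and 100% = pilot-screen positive control compound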
# Gli-Sufu antag: Gli-Sufu pathway antagonists, primary screen, luciferase luminescence, Sufu-KO-LIGHT cells, uHTS | Sufu-KO-LIGHT fibroblasts, Gli luciferase reporter luminescence | inhibition, % at 5 µM | hit rate 0.74% among 340,000 | AID 588413, 2011;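 active = inhibition above about 55%, limit read from the data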;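 also: 0% = DMSO-treated cells and 100% = wells with medium but no cells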
# aSyn 5UTR inh: MLPCN primary screen, SNCA 5' untranslated region. hit rate 0.82% among 300,000. alpha-synuclein 5'UTR reporter, inhibitor activity. inhibition, % (tested at 7.5 µM); in the data active = inhibition above about 60%;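 also: H4 neuroglioblastoma cells stably carrying SNCA 5'UTR luciferase fusion; 0% = DMSO wells and 100% = positive control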
# TAG inh: inhibitors of triacylglycerol accumulation, primary screen, cell-based, uHTS, fluorescence, H9c2 | H9c2 cells, Nile Red lipid (TAG) fluorescence; cells loaded with 200 µM oleic acid | inhibition, % at 12.5 µM | hit rate 0.66% among 230,000;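 active = pattern-corrected inhibition of lipid staining of at least 50% with the nuclear-stain viability signal not falling by more than 50%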;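 also: 0% = DMSO wells and 100% = triacsin C control wells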
# 697 NFkB inh: inhibitors of PMA/ionomycin-induced NF-kB reporter, 697 cells, primary screen, B-cell NF-kB inhibitor project, cell-based, luminescence, uHTS | 697 B-cell NF-kB luciferase reporter, 16 h | inhibition, % at 4 µM | hit rate 0.33% among 330,000 | AID 435022, 2010; in the data active = inhibition above about 35%
# Jurkat NFkB inh: inhibitors of induced NF-kB luciferase reporter, primary screen, TCR NF-kB activation inhibitor project, cell-based, luminescence, uHTS | hit rate 0.53% among 330,000 | Jurkat, PMA/ionomycin-induced NF-kB luciferase reporter | inhibition, % at 4 µM; in the data active = inhibition above about 50%
# TAG conf: triacylglycerol accumulation inhibitors, retest, confirmation, cell-based, single concentration, Nile Red fluorescence, H9c2; shares compounds with TAG inh; inhibition, % at 12.5 µM; hit rate 71% among 990; AID 651629, 2012; H9c2 lipid accumulation; cells loaded with 200 µM oleic acid;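 active = mean inhibition across replicates of 40% or more; inactive = mean inhibition below 40%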;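 also: plate controls were DMSO only wells for no effect and Triacsin C treated wells for full effect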
# Numbers without * were called inactive; ? = inconclusive; nt = no result given. Shown are actives, neighbours in structure and some others; about 2.3% of the full set was active somewhere.
SMILES,Shn3 3UTR inh,Gli-Sufu antag,aSyn 5UTR inh,TAG inh,697 NFkB inh,Jurkat NFkB inh,TAG conf
Cc1cc(N2CCOCC2)n2nc(C)c(-c3ccccc3)c2n1,0,-10,nt,60*,-1,-23,46*
COC(=O)C=C1CCC2C3CCC4=CC(=O)C(Br)CC4(C)C3C(=O)CC12C (stereo not drawn),2,5,nt,63*,nt,nt,85*
CS(=O)(=O)c1ccc(C(=O)OCc2nnc(-c3ccc(Cl)cc3)o2)cc1[N+](=O)[O-],6,-13,-23,-14,20,5,nt
O=C(c1ccc(Br)o1)N1CC=C(c2ccccc2)CC1,-5,9,nt,6,-9,2,nt
NS(=O)(=O)c1ccc(-c2c(-c3ccccc3)sc3ccccc23)cc1,-29,-15,nt,-3,15,8,nt
N/C(=N\c1nc2ccccc2o1)NC(=O)c1ccc(Cl)cc1,-11,-15,-87,nt,-17,-26,nt
Cc1cc(NC(=O)CSc2nc(-c3cccs3)nc3ccccc23)no1,23,3,nt,78*,-33,50,73*
COc1ccc(-c2oc(=O)c3cc(OC)c(OC)cc3c2/C=C/c2ccc([N+](=O)[O-])cc2)cc1,5,9,nt,54*,16,4,31
CCN(CC)CCCN(C(=O)c1cccs1)c1nc(-c2ccc(OC)cc2)cs1,-6,11,-101,55*,-3,-17,47*
COc1cc(-c2cc(NC=O)c3ncc(-c4cccc(C(=O)N(C)C)c4)n3c2)cc(OC)c1OC,10,nt,nt,58*,nt,nt,72*
Cc1nn(-c2ccccc2)c(=O)c2ccccc12,1,-4,-27,7,4,-10,nt
CSc1ccc(/C=C/C(=O)c2ccc(NC(=O)Cc3ccccc3)cc2)cc1,18,0,-8,59*,11,19,22
CC1(C)C2CC=C(/C=N/NC(=S)Nc3cccnc3)C1C2 (stereo not drawn),2,-3,0,-2,0,10,nt
COc1ccc(Oc2c(Cl)cnn(-c3ccc(C)cc3)c2=O)cc1,16,-1,-40,-1,0,1,nt
COc1ccc(-c2c(-c3ccc4c(c3)OCO4)noc2C)cn1,-16,-12,20,1,-3,-2,nt
CCOC(=O)c1c(NC(=O)c2nn(CC)cc2Br)sc2c1CCCCC2,32,8,20,nt,6,-9,nt
COc1cc(C2c3cc4c(cc3OC(C)(N3CCCC3)C2C)OCO4)cc(OC)c1OC (stereo not drawn),14,32,nt,56*,nt,nt,56*
N#C/C(=C\c1ccc(OC(F)F)cc1)C(=O)N1CCCCC1,-38,-15,-8,83*,16,-3,2
COc1cccc(NC(=O)c2ccc(NS(=O)(=O)c3cccs3)cc2)c1,-11,-7,nt,-2,12,-10,nt
CCCCN(C)C(=O)c1ccc(Nc2nc(C(N)Cc3ccc(C(F)(F)F)cc3)cs2)nc1 (stereo not drawn),13,nt,nt,56*,nt,nt,71*
C=CCNc1nc(Nc2ccc(OC)c(OC)c2)c2sc(-c3ccccc3)cc2n1,19,nt,nt,70*,nt,nt,82*
Cc1ccc(CNC(=O)c2ccc(N3CCC4(CC3)CC(c3ccccc3)=NO4)c(NC(=O)c3ccc(Cl)c([N+](=O)[O-])c3)c2)cc1,-32,-12,16,51*,14,14,37
COc1cc(C#Cc2c(-c3cncn3C)n(C)c3ccc(-c4ccc5[nH]ccc5c4)cc23)cc(OC)c1,53,-2,nt,93*,-4,-21,92*
Oc1c(Br)cc(/C=N/n2c(-c3ccccc3)n[nH]c2=S)c(O)c1Br,4,0,8,-8,nt,nt,nt
Cc1cccc(CSCCNC(=O)CSCc2ccc([N+](=O)[O-])cc2)c1,9,1,1,-16,-7,-14,nt
SMILES,Shn3 3UTR inh,Gli-Sufu antag,aSyn 5UTR inh,TAG inh,697 NFkB inh,Jurkat NFkB inh,TAG conf
COc1ccc(CC(N)c2csc(NC(=O)NCc3ccccc3)n2)cc1 (stereo not drawn),-8,nt,nt,53*,nt,nt,42*
O=C1CC/C=C\C[C@@H](CC(=O)N(CCO)Cc2ccccc2)C(=O)NC[C@@H](c2ccccc2)O1,-10,-3,nt,-8,3,-4,nt
CCCCNc1c(-c2ccc(OC)c(SC(C)CC)c2)nc2cc(C)ccn12 (stereo not drawn),24,33,nt,-9,-32,0,nt
C=CCn1c(N)c(C(=O)Nc2ccccc2)c2nc3ccccc3nc21,11,2,?,78*,18,-9,88*
COc1ccccc1N1CCN(C(=O)C(=O)N/N=C/c2cccc(O)c2)CC1,7,5,-22,nt,5,3,nt
CCC(C)(C)c1ccc(Oc2cccc(C(=O)O)c2)cc1,-47,-43,-95,nt,-42,-12,nt
O=C(NCc1ccc2c(c1)OCO2)c1ccc(Cl)c(S(=O)(=O)NCc2ccccc2)c1,4,-2,16,nt,2,-2,nt
CC1(C)Cc2c(C#N)c(SCC(=O)c3ccccc3)nc(N3CCOCC3)c2CS1,-1,23,22,51*,-47,-9,59*
CCC(C)NCCOCCOc1ccc(Cl)c2ccccc12 (stereo not drawn),1,3,3,53*,-2,11,45*
N#CC1=C(SCC(=O)c2ccc(Br)cc2)NC2=C(C(=O)CCC2)C1c1ccco1 (stereo not drawn),15,-5,nt,57*,9,45,40
Cc1ccc(C(=O)OCC(=O)Nc2cccc(S(=O)(=O)NC3=NCCCCC3)c2)c(C)c1,9,nt,14,78*,9,2,12
COc1ccc(CC(N)c2csc(NC(=O)Nc3ccccc3-c3ccccc3)n2)cc1 (stereo not drawn),45,nt,nt,73*,nt,nt,87*
CCCCNC(=O)CSc1nc2ccc(Nc3nc(N4CCOCC4)nc(N4CCOCC4)n3)cc2s1,41,7,3,57*,0,8,-3
COc1ccccc1Nc1c([N+](=O)[O-])cncc1[N+](=O)[O-],-9,-1,-10,-16,23,3,nt
Oc1cccc2ccc(/C=C/c3ccccc3Br)nc12,42,9,33,nt,-98,-84,nt
O=C(Cn1cc[n+](CC(=O)c2ccc(Cl)cc2Cl)c1)c1ccc(Cl)cc1Cl,-1,9,44,60*,1,12,44*

# Compound activity deposited in PubChem by several laboratories.
